In the supplement of paper PMC11732987, “Enantioselective OTUD7B fragment discovery through chemoproteomics screening and high-throughput optimisation” (Communications Chemistry, 2025):

Columns and labels:
Experiment in all cases: log2 ratio of Biotin-Ahx-Ub-VS probe labelling (fragment/DMSO); higher = less target engagement (more negative = stronger competition), active = hit call of the paper (q ≤ 0.05, log2 ratio ≤ -1)
Details in all cases: compound concentration: 200 uM; treatment time: 3 h
USP34 = USP34 (UniProt Q70CQ2)
Outline: (§1)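 Average log2 ratios of fragment over vehicle were obtained by unpaired t-test from global-median-normalised Spectronaut label-free quantities. Proteins with ≥2 unique peptides were included. HEK293T lysate (495 µg per sample) was treated in triplicate with fragment at 200 µM or vehicle for 3 h, then with Biotin-Ahx-Ub-VS at 0.5 µM final for 1 h, and labelled DUBs were NeutrAvidin-enriched and run by diaPASEF LC-MS/MS.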

USP36 = target: T1, USP36 (UniProt Q9P275)
T1 sequence (whole entry): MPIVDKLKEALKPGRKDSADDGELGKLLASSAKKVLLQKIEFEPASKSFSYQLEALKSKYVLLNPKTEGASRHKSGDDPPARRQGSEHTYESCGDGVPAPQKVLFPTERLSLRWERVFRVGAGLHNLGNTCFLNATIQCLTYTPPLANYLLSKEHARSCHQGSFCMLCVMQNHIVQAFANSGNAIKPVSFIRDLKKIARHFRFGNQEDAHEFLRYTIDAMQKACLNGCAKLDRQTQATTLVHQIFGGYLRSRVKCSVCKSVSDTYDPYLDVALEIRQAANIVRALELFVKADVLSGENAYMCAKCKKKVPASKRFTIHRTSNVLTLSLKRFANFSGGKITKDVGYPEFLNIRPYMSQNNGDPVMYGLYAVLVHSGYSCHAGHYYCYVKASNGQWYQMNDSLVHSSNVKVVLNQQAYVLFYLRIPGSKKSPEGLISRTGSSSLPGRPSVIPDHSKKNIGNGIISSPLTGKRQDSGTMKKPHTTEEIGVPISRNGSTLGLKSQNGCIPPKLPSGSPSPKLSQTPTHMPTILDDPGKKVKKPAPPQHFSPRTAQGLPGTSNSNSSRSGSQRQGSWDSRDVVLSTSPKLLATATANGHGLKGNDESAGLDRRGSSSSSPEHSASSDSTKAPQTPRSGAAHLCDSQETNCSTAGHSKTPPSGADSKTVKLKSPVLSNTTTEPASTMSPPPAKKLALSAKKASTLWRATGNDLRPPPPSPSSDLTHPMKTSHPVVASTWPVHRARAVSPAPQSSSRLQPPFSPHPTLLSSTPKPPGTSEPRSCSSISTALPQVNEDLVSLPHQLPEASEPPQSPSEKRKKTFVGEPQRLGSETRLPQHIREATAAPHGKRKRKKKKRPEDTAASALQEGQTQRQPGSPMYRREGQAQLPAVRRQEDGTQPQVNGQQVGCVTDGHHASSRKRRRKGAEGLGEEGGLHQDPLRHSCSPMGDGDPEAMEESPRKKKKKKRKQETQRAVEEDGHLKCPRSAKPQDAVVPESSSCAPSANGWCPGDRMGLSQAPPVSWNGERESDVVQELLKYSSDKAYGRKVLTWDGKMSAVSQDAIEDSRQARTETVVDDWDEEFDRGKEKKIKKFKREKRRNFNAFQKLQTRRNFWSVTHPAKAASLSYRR
Outline: as §1

USP38 = target: T2, USP38 (UniProt Q8NB14)
T2 sequence (whole entry): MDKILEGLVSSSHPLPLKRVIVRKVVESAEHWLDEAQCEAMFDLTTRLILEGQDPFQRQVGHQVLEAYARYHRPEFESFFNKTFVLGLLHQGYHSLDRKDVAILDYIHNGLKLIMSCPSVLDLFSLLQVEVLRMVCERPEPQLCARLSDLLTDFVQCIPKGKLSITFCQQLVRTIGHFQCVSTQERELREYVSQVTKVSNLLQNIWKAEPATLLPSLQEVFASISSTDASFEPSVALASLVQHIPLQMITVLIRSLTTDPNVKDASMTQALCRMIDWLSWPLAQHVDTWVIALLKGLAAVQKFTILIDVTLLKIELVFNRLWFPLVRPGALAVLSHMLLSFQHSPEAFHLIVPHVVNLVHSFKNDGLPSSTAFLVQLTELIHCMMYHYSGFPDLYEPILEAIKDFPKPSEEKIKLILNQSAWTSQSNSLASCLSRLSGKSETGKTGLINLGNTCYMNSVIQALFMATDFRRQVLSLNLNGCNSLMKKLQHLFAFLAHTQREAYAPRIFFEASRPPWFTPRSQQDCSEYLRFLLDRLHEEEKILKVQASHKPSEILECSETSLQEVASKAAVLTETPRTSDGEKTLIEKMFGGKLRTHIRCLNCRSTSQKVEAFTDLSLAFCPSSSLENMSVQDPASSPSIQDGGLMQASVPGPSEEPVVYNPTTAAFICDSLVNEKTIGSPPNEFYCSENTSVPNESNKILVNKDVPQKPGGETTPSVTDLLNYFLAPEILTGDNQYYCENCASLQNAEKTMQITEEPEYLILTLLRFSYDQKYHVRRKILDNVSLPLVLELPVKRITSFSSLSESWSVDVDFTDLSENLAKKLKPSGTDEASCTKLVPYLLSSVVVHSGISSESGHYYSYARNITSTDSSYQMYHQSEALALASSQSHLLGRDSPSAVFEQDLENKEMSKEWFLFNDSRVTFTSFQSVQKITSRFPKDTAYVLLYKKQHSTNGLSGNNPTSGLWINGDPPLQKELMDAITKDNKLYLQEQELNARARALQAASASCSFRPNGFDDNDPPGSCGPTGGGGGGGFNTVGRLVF
Outline: as §1

USP39 = target: T3, USP39 (UniProt Q53GS9)
T3 sequence (whole entry): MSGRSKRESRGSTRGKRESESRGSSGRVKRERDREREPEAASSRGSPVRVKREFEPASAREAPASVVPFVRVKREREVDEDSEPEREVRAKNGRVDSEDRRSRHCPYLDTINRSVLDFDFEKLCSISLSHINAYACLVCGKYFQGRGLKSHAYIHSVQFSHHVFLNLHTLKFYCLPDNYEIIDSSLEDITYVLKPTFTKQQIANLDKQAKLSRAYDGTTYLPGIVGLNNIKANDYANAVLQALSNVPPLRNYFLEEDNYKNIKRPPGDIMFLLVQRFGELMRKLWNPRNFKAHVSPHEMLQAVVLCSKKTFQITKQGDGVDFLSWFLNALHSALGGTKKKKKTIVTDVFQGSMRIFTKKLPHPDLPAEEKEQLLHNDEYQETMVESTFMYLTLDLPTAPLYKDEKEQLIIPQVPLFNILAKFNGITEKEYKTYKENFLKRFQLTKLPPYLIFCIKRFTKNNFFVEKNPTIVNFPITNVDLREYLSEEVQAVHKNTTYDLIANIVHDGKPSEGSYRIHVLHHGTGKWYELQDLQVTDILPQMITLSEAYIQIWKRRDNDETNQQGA
Outline: as §1

USP4 = target: T4, USP4 (UniProt Q13107)
T4 sequence (whole entry): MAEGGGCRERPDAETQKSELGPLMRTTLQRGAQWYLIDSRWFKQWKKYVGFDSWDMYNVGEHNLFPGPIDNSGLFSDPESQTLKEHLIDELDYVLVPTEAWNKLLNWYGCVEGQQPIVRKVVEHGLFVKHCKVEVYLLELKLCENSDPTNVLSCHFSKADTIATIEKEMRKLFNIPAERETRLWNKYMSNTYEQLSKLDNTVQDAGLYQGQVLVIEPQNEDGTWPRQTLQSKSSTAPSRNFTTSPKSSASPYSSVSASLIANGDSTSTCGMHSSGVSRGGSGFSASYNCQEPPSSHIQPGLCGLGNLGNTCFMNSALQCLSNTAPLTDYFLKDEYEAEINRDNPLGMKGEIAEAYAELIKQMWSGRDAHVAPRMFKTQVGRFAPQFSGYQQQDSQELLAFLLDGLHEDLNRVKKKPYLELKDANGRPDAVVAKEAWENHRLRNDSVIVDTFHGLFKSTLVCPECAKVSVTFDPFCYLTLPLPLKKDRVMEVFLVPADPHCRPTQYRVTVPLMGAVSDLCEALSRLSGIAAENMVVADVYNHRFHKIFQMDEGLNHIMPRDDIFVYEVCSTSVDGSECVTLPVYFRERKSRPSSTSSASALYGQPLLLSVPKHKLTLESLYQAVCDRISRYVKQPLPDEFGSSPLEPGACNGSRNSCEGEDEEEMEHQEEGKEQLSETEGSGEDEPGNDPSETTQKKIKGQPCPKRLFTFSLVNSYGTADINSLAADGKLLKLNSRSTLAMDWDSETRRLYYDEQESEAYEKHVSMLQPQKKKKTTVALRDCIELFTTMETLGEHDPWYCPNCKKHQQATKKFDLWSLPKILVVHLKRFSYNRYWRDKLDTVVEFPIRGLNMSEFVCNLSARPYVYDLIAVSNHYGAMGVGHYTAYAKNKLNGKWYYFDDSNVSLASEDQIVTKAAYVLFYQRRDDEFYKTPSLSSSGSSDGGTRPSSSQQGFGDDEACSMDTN
Outline: as §1

Measured: log2 ratio of Biotin-Ahx-Ub-VS probe labelling

USP34, sequence (Q70CQ2 whole entry, the tested form may be a part): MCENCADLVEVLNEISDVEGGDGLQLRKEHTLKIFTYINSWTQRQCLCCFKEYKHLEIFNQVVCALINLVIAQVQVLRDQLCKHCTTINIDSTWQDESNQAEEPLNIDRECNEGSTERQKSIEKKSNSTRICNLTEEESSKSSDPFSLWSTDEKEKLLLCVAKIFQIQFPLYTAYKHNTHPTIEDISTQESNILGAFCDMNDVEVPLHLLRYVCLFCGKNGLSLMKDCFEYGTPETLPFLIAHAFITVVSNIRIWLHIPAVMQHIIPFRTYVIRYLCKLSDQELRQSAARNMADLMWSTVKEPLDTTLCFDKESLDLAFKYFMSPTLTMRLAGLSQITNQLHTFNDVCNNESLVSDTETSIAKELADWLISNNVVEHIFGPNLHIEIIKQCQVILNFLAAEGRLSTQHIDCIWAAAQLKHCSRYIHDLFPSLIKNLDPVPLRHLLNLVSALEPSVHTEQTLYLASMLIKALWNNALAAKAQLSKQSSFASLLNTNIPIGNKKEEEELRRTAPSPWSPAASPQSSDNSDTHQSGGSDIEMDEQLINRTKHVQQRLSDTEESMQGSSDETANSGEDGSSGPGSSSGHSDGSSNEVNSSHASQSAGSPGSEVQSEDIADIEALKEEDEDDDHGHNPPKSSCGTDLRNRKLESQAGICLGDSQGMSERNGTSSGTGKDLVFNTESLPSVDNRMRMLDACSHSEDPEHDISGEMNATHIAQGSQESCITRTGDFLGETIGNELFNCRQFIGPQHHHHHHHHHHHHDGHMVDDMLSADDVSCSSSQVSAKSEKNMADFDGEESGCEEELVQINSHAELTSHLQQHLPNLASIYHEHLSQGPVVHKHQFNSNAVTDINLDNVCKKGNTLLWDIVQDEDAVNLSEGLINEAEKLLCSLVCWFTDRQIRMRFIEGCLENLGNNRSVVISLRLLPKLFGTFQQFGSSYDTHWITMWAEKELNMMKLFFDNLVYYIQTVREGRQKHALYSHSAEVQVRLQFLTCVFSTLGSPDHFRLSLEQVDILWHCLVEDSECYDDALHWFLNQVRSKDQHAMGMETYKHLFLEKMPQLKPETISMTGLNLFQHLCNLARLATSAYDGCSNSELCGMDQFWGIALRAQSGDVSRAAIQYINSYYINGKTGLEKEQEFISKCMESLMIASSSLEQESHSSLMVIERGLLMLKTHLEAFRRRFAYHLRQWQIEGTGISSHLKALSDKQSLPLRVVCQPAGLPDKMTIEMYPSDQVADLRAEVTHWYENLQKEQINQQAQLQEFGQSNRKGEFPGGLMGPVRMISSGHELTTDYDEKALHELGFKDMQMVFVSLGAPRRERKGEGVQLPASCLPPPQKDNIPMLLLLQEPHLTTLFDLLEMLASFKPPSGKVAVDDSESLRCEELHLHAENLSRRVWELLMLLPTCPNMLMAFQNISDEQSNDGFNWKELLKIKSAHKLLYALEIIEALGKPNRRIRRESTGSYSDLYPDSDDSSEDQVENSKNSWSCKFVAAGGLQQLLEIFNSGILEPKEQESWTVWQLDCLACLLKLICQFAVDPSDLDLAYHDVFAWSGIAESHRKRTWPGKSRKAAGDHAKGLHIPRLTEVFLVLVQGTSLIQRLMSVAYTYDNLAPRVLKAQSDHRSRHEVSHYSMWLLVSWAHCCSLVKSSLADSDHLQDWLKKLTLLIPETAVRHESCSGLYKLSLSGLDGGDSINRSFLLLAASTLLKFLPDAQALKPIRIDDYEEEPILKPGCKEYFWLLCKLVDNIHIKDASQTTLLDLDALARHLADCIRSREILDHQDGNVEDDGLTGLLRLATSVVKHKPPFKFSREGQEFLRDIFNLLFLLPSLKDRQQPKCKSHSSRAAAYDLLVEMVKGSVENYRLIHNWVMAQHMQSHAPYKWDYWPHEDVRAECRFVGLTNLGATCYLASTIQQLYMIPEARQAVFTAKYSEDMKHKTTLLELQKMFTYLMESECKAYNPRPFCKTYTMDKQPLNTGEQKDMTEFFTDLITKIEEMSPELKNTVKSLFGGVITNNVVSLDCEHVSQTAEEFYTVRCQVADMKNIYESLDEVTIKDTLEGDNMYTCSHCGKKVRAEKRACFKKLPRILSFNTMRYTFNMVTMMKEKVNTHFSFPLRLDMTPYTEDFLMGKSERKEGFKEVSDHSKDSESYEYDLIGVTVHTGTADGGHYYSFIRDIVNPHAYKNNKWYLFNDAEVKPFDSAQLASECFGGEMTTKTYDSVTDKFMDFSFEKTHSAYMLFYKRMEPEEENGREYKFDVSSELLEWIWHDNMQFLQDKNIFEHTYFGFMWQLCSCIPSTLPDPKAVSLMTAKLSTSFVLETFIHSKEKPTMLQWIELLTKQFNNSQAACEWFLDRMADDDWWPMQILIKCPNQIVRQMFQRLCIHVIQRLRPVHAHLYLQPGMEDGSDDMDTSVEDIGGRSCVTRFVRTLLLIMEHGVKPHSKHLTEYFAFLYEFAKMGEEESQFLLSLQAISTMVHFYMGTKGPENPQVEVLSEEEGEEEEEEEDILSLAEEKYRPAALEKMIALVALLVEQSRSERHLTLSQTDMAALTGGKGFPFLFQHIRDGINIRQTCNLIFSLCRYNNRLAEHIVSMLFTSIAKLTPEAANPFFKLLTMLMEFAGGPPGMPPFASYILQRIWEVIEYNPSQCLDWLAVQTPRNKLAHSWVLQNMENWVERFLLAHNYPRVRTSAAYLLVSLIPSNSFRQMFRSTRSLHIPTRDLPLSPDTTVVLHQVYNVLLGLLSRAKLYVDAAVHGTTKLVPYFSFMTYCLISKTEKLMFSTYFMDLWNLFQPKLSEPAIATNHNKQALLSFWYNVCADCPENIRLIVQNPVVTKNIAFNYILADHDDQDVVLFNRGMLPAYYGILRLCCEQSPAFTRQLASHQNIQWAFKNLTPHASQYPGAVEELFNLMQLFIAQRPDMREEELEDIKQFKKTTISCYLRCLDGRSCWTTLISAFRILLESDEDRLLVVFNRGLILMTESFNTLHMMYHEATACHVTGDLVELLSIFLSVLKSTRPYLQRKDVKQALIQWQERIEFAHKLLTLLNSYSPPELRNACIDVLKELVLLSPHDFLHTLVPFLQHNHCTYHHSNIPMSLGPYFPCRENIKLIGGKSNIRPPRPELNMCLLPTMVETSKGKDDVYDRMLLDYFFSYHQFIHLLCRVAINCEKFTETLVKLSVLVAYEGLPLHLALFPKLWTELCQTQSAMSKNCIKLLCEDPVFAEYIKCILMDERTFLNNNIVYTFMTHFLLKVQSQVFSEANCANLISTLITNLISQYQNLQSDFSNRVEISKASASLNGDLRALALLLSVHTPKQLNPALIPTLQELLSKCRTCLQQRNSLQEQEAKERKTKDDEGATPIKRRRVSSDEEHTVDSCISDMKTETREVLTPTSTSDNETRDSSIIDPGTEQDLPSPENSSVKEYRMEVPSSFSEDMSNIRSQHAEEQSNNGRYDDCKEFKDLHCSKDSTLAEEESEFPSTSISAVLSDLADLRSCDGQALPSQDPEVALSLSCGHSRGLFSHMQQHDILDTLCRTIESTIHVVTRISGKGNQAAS

O=C(CN1CCN(C(=O)CCl)CC1)Nc1cccc(F)c1
inactive: USP34 -0.112 | USP36 0.0501 | USP38 -0.114 | USP39 -0.288 | USP4 -0.0247
